Bioassay records: PubChem, National Center for Advancing Translational Sciences (NCATS)
KDM4E inh – blocks human JMJD2E demethylase activity; B2RXH2; JMJD2E catalytic domain, FDH-coupled NADH fluorescence (FDH is formaldehyde dehydrogenase); Potency, µM (top dose mostly 57.1 µM), for inactives: at the highest dose activity change, negative = inhibition, hits mostly inhibitors; 230,000 tested, 1.6% active; AID 2147; active = well fitted inhibition curve with a large enough effect, not every such curve was filed as active; inconclusive = small, poorly fitted or top-dose-only effect, or another doubt; inactive = no such curve, though single readings can be large or run the other way;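 also: 0% = wells with enzyme and -100% = buffer wells without enzyme; nearly all actives have a fitted effect of over 50% in size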
ALDH1A1 block – blocks purified human ALDH1A1 activity; P00352; Purified ALDH1A1, NADH fluorescence, propionaldehyde substrate; Potency, µM (doses to about 75.3 µM), for inactives: at the highest dose activity, negative = inhibition, hits mostly inhibitors; 220,000 tested, 7.3% active; active = well fitted inhibition curve with a large enough effect, not every such curve was filed as active; inconclusive = small, poorly fitted or top-dose-only effect, or another doubt; inactive = no such curve, though single readings can be large or run the other way;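 also: plate controls were no enzyme wells and a reference inhibitor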
Target sequence (P00352 whole entry, looked up): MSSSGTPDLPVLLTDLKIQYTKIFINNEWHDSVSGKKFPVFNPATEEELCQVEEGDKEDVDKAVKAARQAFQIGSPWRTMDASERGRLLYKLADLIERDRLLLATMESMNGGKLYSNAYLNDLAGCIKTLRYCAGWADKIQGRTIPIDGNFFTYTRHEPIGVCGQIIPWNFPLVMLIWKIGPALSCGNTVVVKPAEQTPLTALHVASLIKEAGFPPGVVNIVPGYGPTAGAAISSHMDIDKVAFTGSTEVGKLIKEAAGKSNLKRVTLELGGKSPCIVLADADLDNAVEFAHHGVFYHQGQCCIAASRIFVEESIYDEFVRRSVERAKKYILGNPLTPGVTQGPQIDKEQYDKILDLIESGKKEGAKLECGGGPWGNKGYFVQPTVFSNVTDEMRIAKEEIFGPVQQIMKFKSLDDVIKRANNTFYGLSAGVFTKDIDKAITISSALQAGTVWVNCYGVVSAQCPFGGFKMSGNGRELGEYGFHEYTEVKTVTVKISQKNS
Tau fibril ThT – inhibitors of human tau fibril formation, thioflavin T binding | P10636 | recombinant tau K18 P301L, heparin-induced fibrillization, ThT fluorescence | Potency, µM (doses to about 57.4 µM), for inactives: at the top dose activity, negative = inhibition, hits mostly inhibitors | 270,000 tested, 2.1% active | AID 1460; also: nearly all actives have a fitted effect of over 55% in size
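ThT emission at 510 nm, taken 1 hr after adding 30 uM dye, quantifies aggregates formed when 20 uM heparin acts on human tau K18 P301L for 6 hr at 37 C.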
Tau fibril FP – blocks human tau fibril formation measured by polarization | Potency, µM (highest dose often 57.7 µM), without a hit: at the top dose activity, negative = inhibition, most hits filed as inhibitors | 280,000 tested, 0.39% active | K18 P301L tau heparin fibrillization, Alexa594 FP, 6 h; also: nearly all actives have a fitted effect of over 55% in size
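FP of Alexa 594-tau after heparin (20 uM) induction. Substrate: human K18 P301L, 15 uM unlabeled, 0.24 uM labeled. Buffer 100 mM sodium acetate pH 7. 6 hr, 37 C.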
HPGD block – blocks human HPGD enzyme activity | Potency, µM, for the others: top-dose activity change, negative = inhibition, actives largely listed as inhibitors | 150,000 tested, 4.3% active | AID 894 | purified HPGD, NADH fluorescence kinetic, PGE2 substrate | P15428; active = well fitted inhibition curve with a large enough effect, not every such curve was filed as active; inconclusive = small, poorly fitted or top-dose-only effect, or another doubt; inactive = no such curve, though single readings can be large or run the other way
Target sequence (P15428 whole entry, looked up): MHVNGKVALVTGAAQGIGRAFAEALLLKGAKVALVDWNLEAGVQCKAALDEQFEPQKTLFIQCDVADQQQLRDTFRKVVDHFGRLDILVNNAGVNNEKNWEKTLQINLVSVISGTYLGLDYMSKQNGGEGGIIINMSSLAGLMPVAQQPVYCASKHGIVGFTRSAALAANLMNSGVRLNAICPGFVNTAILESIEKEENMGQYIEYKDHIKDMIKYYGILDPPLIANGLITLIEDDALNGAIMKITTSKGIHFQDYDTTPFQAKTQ
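NADH formation kinetics: reaction with 30 uM PGE2 and 1 mM NAD+ (final), 20 nM enzyme, Tris-HCl pH 8 with Tween 20, after 15 min compound preincubation at room temperature. Fluorescence change, last versus first of five reads.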
Tau fluor counter – counter-screen for tau fibril formation inhibitors | tau K18 P301L (four-repeat tau fragment) Alexa594 fluorescence, heparin fibrillization | Potency, µM (doses to about 57.7 µM), inactives show top-dose activity change, negative = decrease | 280,000 tested, 0.93% active; also: nearly all actives have a fitted effect of over 55% in size
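Human K18 P301L tau (15 uM unlabeled plus 0.24 uM Alexa 594-labeled, final) in 100 mM sodium acetate pH 7 was mixed with compound and 20 uM heparin and incubated 6 hr at 37 C.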
Numbers without * were called inactive; u = inconclusive; x = no result given; [ ] = another dose, or the depositor's remark. Shown are actives, neighbours in structure and some others; about 9.9% of the full set was active somewhere. Unless noted, calls follow the shape of the dose curve; as a rule, active = well fitted curve in the direction sought with a large enough effect; inconclusive = small, poorly fitted or top-dose-only effect, or another doubt; inactive = no such curve, though single readings can be large; an effect the other way counts as inactive or inconclusive. Unless noted, % is scaled to controls: 0 for no effect and ±100 for the full control effect; potency is read from the fitted curve at half-maximal effect.

SMILES	KDM4E inh	ALDH1A1 block	Tau fibril ThT	Tau fibril FP	HPGD block	Tau fluor counter
O=C(O)CCC(=O)N1CCc2cc(S(=O)(=O)Nc3ccc4c(c3)OCCO4)ccc21	-1.2%	6.9%	-16.7%	5.2%	25.1µM*	-6.5%
NNC(=O)CCc1nc2ccccc2[nH]1	57.9%	6.7%	-4.4%	-2.3%	x	0.2%
CC(C)COc1ccc(-c2nn(-c3ccccc3)cc2C(=O)Nc2nccs2)cc1	-23.9%	u	14.8%	14.1µM*	u	u
N#CC(C#N)=C1C=CC=CN1/C(=C\c1ccco1)C(=O)c1ccccc1	13.5%	-7.1%	14.1µM*	20µM*	22.4µM*	u
COc1ccc(-n2ccnc2SCC(=O)Nc2nnc(C)s2)cc1	x	x	-2.7%	-7.7%	x	-5.9%
Cn1c(=O)n(C)c2cc(NS(=O)(=O)c3ccc(C(C)(C)C)cc3)ccc21	9.2%	0.562µM*	-13.7%	5.8%	x	-27.2%
O=C(COc1ccccc1)NC(=S)Nc1cccc([N+](=O)[O-])c1	-0.4%	u	-2.0%	13.2%	28.2µM*	-5.3%
CC(=O)CSc1nnc2cc(C)c3cc(C)cc(C)c3n12	x	x	-12.4%	-3.7%	x	-5.6%
COc1cc(NC(=O)CN2CCN(c3ccccc3F)CC2)cc(OC)c1	0.0%	22.4µM*	-1.0%	4.7%	-3.1%	-10.0%
CCn1c(=O)ccc2cc([N+](=O)[O-])ccc21	-24.3%	-3.5%	-9.5%	5.5%	x	9.5%
COc1ccccc1/C=C/C=C1\Oc2c(ccc(O)c2CN2CCN(CCO)CC2)C1=O	-23.8%	u	u	-0.2%	15.8µM*	u
COC(=O)C1=C(C)N(Cc2ccc(OC)cc2)C(=O)/C1=C\c1ccco1	-4.1%	-12.8%	25.1µM*	-5.6%	x	u
Cc1ccc(S(=O)(=O)NN=C2CCC(C(C)(C)C)CC2)cc1[N+](=O)[O-] (stereo unspecified)	-7.7%	6.31µM*	-3.2%	-6.0%	-8.1%	-4.3%
Cc1ccc2ncccc2c1	x	u	x	x	-7.3%	x
FC(F)(F)c1cccc(-c2ccc(/C=N/Nc3nncc(-c4ccccc4)n3)o2)c1	4.9%	11.0%	u	7.4%	x	-16.6%
COC(=O)c1ccc(CSc2nc3ccc(C)cc3[nH]2)o1	-10.8%	4.4%	-9.2%	3.0%	-13.6%	-10.6%
CC(C)OC(=O)CSc1n[nH]c(-c2cccnc2)n1	-1.6%	-8.6%	16.9%	6.1%	15.8µM*	11.7%
Cn1nnc2cc(C(=O)N3CCCCCC3)ccc21	-0.5%	0.9%	-4.8%	-2.2%	3.16µM*	-0.8%
Cc1cc([N+](=O)[O-])cc(/C=N\NC(=O)C2COc3ccccc3O2)c1O (stereo unspecified)	u	x	12.6µM*	8.7%	x	u
C=CCn1c(-c2cc(OC)cc(OC)c2)n[nH]c1=S	-11.4%	22.4µM*	-0.5%	-5.3%	-28.0%	-4.6%
O=C(Nc1cccc(C(=O)OCc2cc(=O)n3ccsc3n2)c1)c1ccc(F)cc1	x	x	-2.4%	u	x	-3.6%
COc1ccc(C(=O)Nc2ccc([N+](=O)[O-])cn2)c(OC)c1	12.4%	-3.3%	-15.5%	-1.5%	x	-8.7%
Oc1ccccc1C(=S)N1CCCCCC1	-7.0%	25.1µM*	u	u	8.91µM*	-19.6%
COc1ccc(C2=CC(c3sccc3C)n3nnnc3N2)cc1 (stereo unspecified)	u	2µM*	-13.6%	-5.4%	-16.4%	-14.7%
O=[N+]([O-])c1ccc(N2CCN(C(=S)Nc3ccccc3)CC2)cc1	-0.8%	1.41µM*	-17.2%	-13.0%	x	-2.5%
SMILES	KDM4E inh	ALDH1A1 block	Tau fibril ThT	Tau fibril FP	HPGD block	Tau fluor counter
COc1ccc(-c2csc(N3N=C(C)C(C)C3=O)n2)cc1 (stereo unspecified)	-3.6%	u	u	2.7%	x	-10.2%
COCCNC(=O)CSc1nc(-c2ccccc2)[nH]c1-c1ccc(OC)cc1	x	x	-9.3%	u	x	-14.8%
COc1ccc(NC(=O)CCCn2c(=O)c3sccc3n(Cc3ccccc3)c2=O)cc1	-4.6%	7.7%	-1.3%	5.2%	-1.7%	-3.9%
CCn1c([N+](=O)[O-])nc2c1c(=O)[nH]c(=O)n2C	-9.6%	15.8µM*	-14.7%	-10.0%	x	4.8%
CCOc1ccc(C(=S)N2CCCC2)cc1	9.1%	u	-9.7%	5.9%	-22.0%	-5.3%
CCc1cccc(C)c1NC(=O)COC(=O)C(NS(=O)(=O)c1ccc(Cl)cc1)C(C)O (stereo unspecified)	12.0%	4.6%	-1.5%	u	-2.4%	-4.6%
O=C(Nc1nc2c(F)cc(F)cc2s1)c1ccccn1	-24.2%	10µM*	u	4.0%	x	-9.9%
CCc1cc2c3c(c1)/C(=C1/SC(N)=NC1=O)C(=O)N3C(C)(C)C=C2C	0.8%	-0.8%	u	11.2%	-11.4%	u
CCCN(CCC)C(=O)Cn1c(=O)n(CCCCCC(=O)NCc2ccccc2Cl)c(=O)c2sccc21	x	x	15.8%	-0.4%	x	4.7%
O=c1c(Br)c(Br)cnn1-c1ccccc1	3.0%	7.08µM*	31.6µM*	u	x	-6.0%
COc1ccc(-c2[nH]c(-c3cccc(OC)c3)nc2SCC(=O)Nc2ccc3c(c2)OCO3)cc1	x	x	u	7.0%	x	6.31µM*[quencher]
CN1CCN(C(=O)/C(C#N)=C/c2ccc(F)cc2)CC1	-6.1%	1.78µM*	-9.3%	7.5%	x	-4.4%
O=CN1CCN(C(C(=O)NC2CCCCC2)c2cc3c(cc2[N+](=O)[O-])OCO3)CC1 (stereo unspecified)	u	5.01µM*	u	-7.3%	x	-17.4%
CCC1(c2ccc(Cl)cc2)NC(=O)N(Cc2ccc(C(=O)OC)cc2)C1=O (stereo unspecified)	-5.8%	-2.6%	-11.6%	4.3%	x	-18.0%
CN(C)S(=O)(=O)Oc1cccc(C(=O)Nc2ccc(Cl)cc2)c1	0.8%	15.8µM*	11.8%	u	-17.2%	-25.0%
COc1ccc(NC(=O)CSc2nnnn2C)c([N+](=O)[O-])c1	5.2%	28.2µM*	-10.7%	-1.4%	x	-8.4%
CCOC(=O)c1c(C)[nH]c2c1cc(O)c1ccccc12	-13.4%	u	15.8µM*	-3.2%	-29.7%	u
O=[N+]([O-])c1nn(-c2ccc3c(c2)OCCO3)n(O)c1=Nc1ccccc1	1.0%	11.2µM*	4.1%	2.9%	-3.4%	0.4%
CCOC(=O)c1c(C)oc2nc(C)nc(NCCc3ccc(SC)cc3)c12	x	x	u	-5.2%	x	-7.2%
Cc1cc(C)cc(NC2=NCC(=O)N2Cc2ccccc2)c1	0.9%	0.6%	-15.1%	6.5%	-6.8%	-6.0%
Cc1nc(-c2ccc(C(=O)N3CCOCC3)cc2)cs1	6.1%	10.3%	-2.2%	2.4%	8.91µM*	1.0%
O=S(=O)(c1cccc(NC(=S)Nc2ccc(Br)cc2Cl)c1)N1CCOCC1	2.9%	u	2.9%	u	-28.7%	-26.1%
Cc1ccc(S(=O)(=O)N/N=C/c2ccc(OS(=O)(=O)c3ccc(C)c([N+](=O)[O-])c3)cc2)cc1	1.8%	5.01µM*	-13.1%	-9.0%	-27.3%	u
Cc1ccc2c(c1)sc1nc(-c3cc4ccccc4oc3=O)cn12	x	x	-17.1%	9.7%	x	2.0%
